The antibiotic and cytotoxicity screens of Wong et al. (2023)
The whole screen tested about 39,000 compounds, of which about 3,300 (8.5%) were called active. For the sample, actives were picked, then their nearest neighbours and some compounds at random.

What follows are compounds tested on HepG2 (assay: cytotoxicity call (relative viability < 0.9)). Settings: 10 µM.
With `CC(C)=CCCC(C)=CCCC(C)=CCCC(C)=CCCC(C)=CCCC(C)=CCCC(C)=CCCC(C)=CCCC(C)=CCO` the cytotoxicity call was “inactive”. For `C[C@@H]1CN([C@@H](C)CO)C(=O)c2cc(C#CC3(O)CCCC3)cnc2O[C@H]1CN(C)C(=O)Nc1ccc2c(c1)OCO2`, the cytotoxicity call was “inactive”. In the case of `COc1ccc(NC(=O)Nc2ccc3c(c2)C(=O)N([C@@H](C)CO)C[C@@H](C)[C@@H](CN(C)C(=O)C2CCCCC2)OCCCC[C@H](C)O3)cc1`, the cytotoxicity call is reported as “inactive”. `C=CC[C@@H](CC(=O)NCCO)C(=O)N[C@H](COC(=O)[C@H](CC=C)CC(=O)OC(C)(C)C)Cc1c[nH]c2ccccc12` was tested, and the cytotoxicity call was “inactive”. `CCCCc1nc(-c2ccc(OCCCN(CC)CC)cc2)cn1-c1ccc(Oc2ccc(Cl)cc2)cc1` was tested, and the cytotoxicity call was “active”. `COc1ccc(NC(=O)N(C)C[C@@H]2Oc3ncc(-c4cccc(C(F)(F)F)c4)cc3C(=O)N([C@H](C)CO)C[C@@H]2C)cc1` was tested, and the cytotoxicity call was “inactive”. `C[C@@H]1CN([C@@H](C)CO)C(=O)c2cccc(NC(=O)Nc3ccc(C(F)(F)F)cc3)c2O[C@@H]1CN(C)C(=O)Nc1cccc2ccccc12` was tested, and the cytotoxicity call was “active”. With `C[C@@H]1CN([C@H](C)CO)C(=O)c2c(c3ccccc3n2C)-c2ccccc2CO[C@@H]1CN(C)Cc1cccc(O)c1` the cytotoxicity call was “inactive”. With `C[C@@H]1CN([C@@H](C)CO)C(=O)c2cc(NC(=O)Nc3ccc(C(F)(F)F)cc3)ccc2O[C@@H](C)CCCCO[C@@H]1CN(C)Cc1ccccc1` the cytotoxicity call was “active”. `CC(C)NC(=O)Nc1cccc2c1O[C@@H](CN(C)S(=O)(=O)c1ccc(Cl)cc1)[C@@H](C)CN([C@H](C)CO)C2=O` was tested, and the cytotoxicity call was “inactive”. For `C[C@@H]1CN([C@H](C)CO)C(=O)CCCn2cc(nn2)CO[C@@H]1CN(C)C(=O)c1cc(-c2ccccc2)on1`, the cytotoxicity call was “inactive”. In the case of `CN(C)CCCNC(=O)C[C@H]1CC[C@H]2[C@@H](COC[C@@H](O)CN2S(=O)(=O)c2ccccc2)O1`, the cytotoxicity call is reported as “inactive”. In the case of `C[C@H]1COC(=O)[C@@H](Cc2ccc(F)cc2)CC=CC[C@@H](CC(=O)N[C@H](CO)Cc2ccccc2)C(=O)N1`, the cytotoxicity call is reported as “inactive”. With `C[C@@H]1CN([C@H](C)CO)C(=O)c2cc(-c3cncnc3)cnc2O[C@H]1CN(C)C(=O)Nc1ccc2c(c1)OCO2` the cytotoxicity call was “inactive”. `O[C@@H]1[C@@H](O)[C@H](Nc2ccccc2)OC[C@H]1O` was tested, and the cytotoxicity call was “inactive”. In the case of `O=[N+]([O-])c1ccc(NCCNCCO)cc1`, the cytotoxicity call is reported as “inactive”. For `C[C@@H]1CCCCO[C@@H](CN(C)Cc2ccccc2)[C@@H](C)CN([C@H](C)CO)C(=O)c2cc(NC(=O)Nc3cccc4ccccc34)ccc2O1`, the cytotoxicity call was “inactive”. In the case of `COc1ccc([C@@H]([C@H](Cc2ccccc2)OC(C)=O)N2C[C@H](CC(=O)N(C)C)[C@@H]3C(=NO[C@H]3c3ccccc3)[C@@H]2Cc2ccccc2)cc1`, the cytotoxicity call is reported as “inactive”. For `C[C@H](CO)N1C[C@H](C)[C@@H](CN(C)S(=O)(=O)c2cccs2)Oc2ccc(NS(=O)(=O)c3cn(C)cn3)cc2CC1=O`, the cytotoxicity call was “inactive”. `C[C@@H]1CN([C@H](C)CO)C(=O)Cc2cc(NC(=O)Nc3cccc4ccccc34)ccc2O[C@@H]1CN(C)Cc1ccc(Cl)c(Cl)c1` was tested, and the cytotoxicity call was “active”. `C[C@@H]1CN([C@@H](C)CO)C(=O)Cc2cc(N(C)C)ccc2O[C@H]1CN(C)S(=O)(=O)c1ccc(Cl)cc1` was tested, and the cytotoxicity call was “inactive”.
